# From PubChem
# SRC1 inh: inhibitors of human steroid receptor coactivator 1 (SRC1) | HEK293 GAL4-SRC1 luciferase reporter, luminescence | inhibition, % at 3.6 µM | 360,000 tested, 0.12% active;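 active means inhibition above the campaign mean plus 3 SD, with each screening campaign given its own cutoff, cut at about 60% in these data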;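 further: 0% = DMSO treated cells and 100% = gossypol at 36 µM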
# NCOA3 inh: human NCOA3 inhibition; AID 588352; 360,000 tested, 0.17% active; HEK293 GAL4-SRC3 luciferase reporter, luminescence; inhibition, % at 3.6 µM;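 active means inhibition above a per-campaign cutoff, the mean of all compounds plus 3 SD, cut at about 60% in these data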;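 further: 0% = DMSO-treated cells and 100% = gossypol-treated cells at 36 µM; higher means less SRC3-driven luciferase light from the GAL4 reporter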
# NR2F2 inh: blocks human COUP-TFII nuclear receptor | P24468 | inhibition, % at 8.6 µM | 370,000 tested, 0.7% active | HEK293T NGFI-A luciferase reporter, luminescence | AID 686940;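 active means inhibition above a per-plate cutoff, mean inhibition of test wells between control levels plus 3 SD, cut at about 38% in these data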;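 further: cells cotransfected with COUP-TFII expression vector driving the NGFI-A reporter; 0% = median of COUP-TF2 test wells and 100% = reporter-only cells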
# Target sequence (P24468 whole entry, looked up): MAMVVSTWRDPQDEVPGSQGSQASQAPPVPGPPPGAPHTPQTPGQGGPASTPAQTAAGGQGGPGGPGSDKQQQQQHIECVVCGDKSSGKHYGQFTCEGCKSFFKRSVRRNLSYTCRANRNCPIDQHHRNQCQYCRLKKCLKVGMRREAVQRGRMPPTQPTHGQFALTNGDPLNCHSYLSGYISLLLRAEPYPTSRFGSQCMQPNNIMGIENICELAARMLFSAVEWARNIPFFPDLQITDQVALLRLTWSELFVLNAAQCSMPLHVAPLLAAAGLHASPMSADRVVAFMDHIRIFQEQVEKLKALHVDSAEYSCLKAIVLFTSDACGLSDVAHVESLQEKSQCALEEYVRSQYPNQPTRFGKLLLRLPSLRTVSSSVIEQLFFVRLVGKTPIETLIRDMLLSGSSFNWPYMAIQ
# NR5A2 inv ag: suppresses constitutive activity of human LRH-1. O00482. HEK293T StAR-luciferase reporter, LRH-1 transfected, 24 h. inhibition, % at 3.6 µM. 360,000 tested, 0.13% active;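 active means inhibition above the mean inhibition of all tested compounds plus 3 SD, cut at about 73% in these data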;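 further: 0% = DMSO wells and 100% = reporter-only cells lacking LRH-1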
# SRC2 inh: inhibits human steroid receptor coactivator 2 | Q15596 | AID 651957 | HEK293 GAL4-SRC2 luciferase reporter, luminescence | 370,000 tested, 0.17% active | inhibition, % at 9 µM;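 active means inhibition above the mean inhibition of all tested compounds plus 3 SD, set per campaign, cut at about 52% in these data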;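 further: 0% = DMSO treated cells and 100% = cells given Gossypol at 36 µM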
# Gli-Sufu antag: Gli-Sufu pathway antagonism. Sufu-KO-LIGHT fibroblasts, Gli luciferase reporter luminescence. inhibition, % at 5 µM. 340,000 tested, 0.74% active. AID 588413;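 active means inhibition above about 55%, limit read from the data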;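 further: 0% = DMSO-treated cells and 100% = wells with medium but no cells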
# Gal4-VP16 ctr: inhibits VP16 reporter, flagging COUP-TFII antagonist hits; shares compounds with NR2F2 inh; HEK293 Gal4-VP16 luciferase reporter, luminescence; inhibition, % at 8.5 µM; 2,500 tested, 25% active; in the data active means inhibition above about 13%
# COUP-TFII conf: confirmation of human COUP-TFII (NR2F2) inhibitors | inhibition, % at 8.5 µM | shares compounds with NR2F2 inh | 2,500 tested, 45% active | AID 687008 | HEK293 NGFI-A luciferase reporter, luminescence;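 active means mean inhibition over three repeats above a set limit taken from the earlier primary screen, cut at about 38% in these data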;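 further: 100% = cells given the luciferase reporter alone without the COUP-TF2 vector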
# The depositor's hits bear a star; · = no result shown. This is a sample that favours compounds with a hit; in the whole collection about 1.3% have one here.
SMILES,SRC1 inh,NCOA3 inh,NR2F2 inh,NR5A2 inv ag,SRC2 inh,Gli-Sufu antag,Gal4-VP16 ctr,COUP-TFII conf
Cc1cccc(NC(=O)C2CCCN2S(=O)(=O)c2cccnc2)c1C (stereo not drawn),·,·,-3,·,9,·,·,·
Cc1[nH]nc2ncc(C(=O)c3ccccc3O)cc12,51,45,38*,18,46,-11,15*,32
CN(C(=O)OC(C)(C)C)c1ccc(-c2nc3ccccc3s2)cc1,86*,87*,97*,85*,85*,90*,87*,107*
CCC(C)NS(=O)(=O)c1ccc(S(=O)(=O)N(CCc2ccc(OC)c(OC)c2)Cc2cccs2)cc1 (stereo not drawn),-8,-5,58*,15,29,1,9,48*
CC(C)(C)OC(=O)/C=C/[C@H](CCCCl)Sc1ccc(C(C)(C)C)cc1,·,·,12,·,30,·,·,·
NNC(=O)c1cc(-c2cccs2)nc2ccccc12,4,-9,0,8,5,13,·,·
COC(=O)[C@]12C[C@H](CC(=O)N3CCN(C(=O)c4ccco4)CC3)C(=O)N(CCc3ccc(OC)c(OC)c3)C1=C[C@H](C(C)(C)C)O[C@@H]2C,·,·,3,·,-22,·,·,·
O=C(NN=Cc1c(O)ccc2ccccc12)c1ccc2c(c1)OCO2,21,25,2,10,7,29,·,·
COC(=O)C1=C(C(=O)OC)[C@@]2([C@H](Cc3ccc(C)cc3)Nc3ccccc3)C=C[C@@H]1O2,·,·,49*,·,·,·,-2,24
C[C@H]1COc2cc(N3CCCC3)ccc2S(=O)(=O)N1C,·,·,15,·,-1,·,·,·
CC(C)c1ccc(-n2c(-c3ccccc3)c[n+]3c2CCc2ccccc2-3)cc1,50,77*,89*,81*,40,85*,28*,87*
COC(=O)C1=CC[C@@H](NC(=O)OC(C)(C)C)[C@H](O)[C@H]1O[Si](C)(C)C(C)(C)C,·,·,-3,·,·,·,·,·
C=CCN1C(C(=O)OC)CN(Cc2cn(CCC3OCCO3)nn2)CCS1(=O)=O (stereo not drawn),·,·,-2,·,15,·,·,·
CC(C)(O)C#Cc1ccc(C(=O)N2CCN(c3ccc([N+](=O)[O-])cc3)CC2)cc1,22,-3,38*,18,29,25,6,24
Cc1ccc(NC(=O)c2cc(S(=O)(=O)N3CCCCC3)cs2)cc1,7,-7,48*,19,37,1,2,19
CC(C)[C@H](NC(=O)OCc1ccccc1)C(=O)N[C@@H](Cc1ccccc1)C1(O)CN(C)C(C(=O)NCc2ccccn2)CO1 (stereo partly drawn),·,·,-12,·,·,·,·,·
[2H]C(CCOS(N)(=O)=O)c1ccc(C(C)(C)C)cc1 (stereo not drawn),6,8,43*,16,45,16,22*,19
CN(C)c1nc2c(N)ncnc2n1C1OC(CO)C(O)C1O (stereo not drawn),11,-11,4,-19,7,-6,·,·
Cc1cc(C)cc(NC(=O)/C=C/c2ccc([N+](=O)[O-])s2)c1,-6,7,-4,2,1,12,·,·
Cc1ccc(-n2c(C)c([N+](=O)[O-])c3ccc(O)c(CN(C)C)c32)cc1,49,42,43*,-10,36,-8,14*,21
COc1cc(CNc2ccc(O)cc2)cc(Br)c1OCc1ccccc1F,12,27,·,8,·,2,·,·
COCCN1CCN(c2cc(-c3ccccc3)nc3cc(-c4cccc(F)c4)nn23)CC1,-1,2,47*,23,30,6,-6,-3
CN(Cc1cccc(Cl)c1Cl)C(=O)c1cccc(S(=O)(=O)N2CCN(Cc3ccccc3)CC2)c1,-3,1,42*,31,11,47,-3,26
CC(C)(C)OC(=O)N1CCC(N[C@@H](Cc2ccccc2)C(=O)NCC(c2ccccc2)c2ccccc2)(C(=O)NC2CCCCC2)CC1,·,·,24,·,·,·,·,·
Cc1ccc2c(c1)N(CCCC(=O)N(C)Cc1ccccc1F)C(=O)CO2,·,·,11,·,5,·,·,·
SMILES,SRC1 inh,NCOA3 inh,NR2F2 inh,NR5A2 inv ag,SRC2 inh,Gli-Sufu antag,Gal4-VP16 ctr,COUP-TFII conf
CN(Cc1ccccc1)C(=O)c1cccc(NC(=O)Cc2ccc(NC(=O)C3CCN(C(=O)CCc4ccccc4)CC3)cc2)c1,15,8,70*,7,31,20,5,43*
Cn1ccnc1CN1CCC[C@]2(CC[C@H](CCC#N)O2)C1,·,·,-4,·,-11,·,·,·
Cc1c(/C(O)=C2/C(=O)C(=O)N(CCN3CCOCC3)C2c2ccccn2)cnn1-c1ccccc1 (stereo not drawn),84*,85*,100*,83*,80*,27,31*,39*
Nc1ccn(C2OC(CO)C(O)C2O)c(=O)n1 (stereo not drawn),43,29,3,2,-7,·,·,·
COc1ccc(C(=O)C2(C(=O)NCc3ccccc3)CC(c3ccccn3)=NO2)cc1 (stereo not drawn),·,·,-2,·,-28,·,·,·
CCOc1ccccc1C(=O)Nc1ccc(C(=O)NCC2COc3ccccc3O2)cc1 (stereo not drawn),·,·,7,·,5,·,·,·
O=S(=O)(NC1CCCC1)c1ccc(S(=O)(=O)N2CCc3ccccc32)cc1,7,3,40*,22,10,47,-4,10
CN(CC(=O)Nc1cccc(S(=O)(=O)N2CCCC2)c1)CC(=O)Nc1ccc(F)c(F)c1F,-2,-1,0,18,8,12,·,·
COC(=O)[C@]12C[C@H](CC(=O)N3CCN(C(=O)C4CC4)CC3)C(=O)N(CCc3ccc(OC)c(OC)c3)C1=C[C@H](C(C)(C)C)O[C@@H]2C,·,·,6,·,7,·,·,·
O=C(Nc1nccs1)c1cc2c(s1)CCCCC2,-11,7,42*,-5,58*,8,-55,-10
Cc1cc(C)cc(NC(=O)N2CCN(Cc3nc4ccccc4c(=O)[nH]3)CC2)c1,·,·,3,·,10,·,·,·
CS(=O)(=O)c1ccc(C(=O)NCC2(N3CCCCC3)CCCCC2)cc1,-7,3,5,-36,-7,19,·,·
C=C1C(=O)C23C(O)C1CCC2C12CCCC(C)(COC(C)=O)C1C(O)C3(O)OC2 (stereo not drawn),77*,74*,48*,77*,20,16,77*,52*
CC1(C(=O)Nc2ccc3c(c2)OCO3)CCN1C(=O)Cc1ccc(-c2ccccc2)cc1 (stereo not drawn),15,-3,43*,30,8,·,0,33
CN(C)S(=O)(=O)Oc1ccc(C(=O)Nc2cccc(C(F)(F)F)c2)cc1,11,9,54*,1,-1,-3,-20,16
CCOC(=O)c1sc2nc(CC(=O)OC)nc(NCCN(CC)CC)c2c1C,-24,13,7,7,7,2,·,·
O=C(Nc1ccc(C(=O)OC2CCCCC2)cc1)c1ccncc1,-9,12,53*,18,10,3,-8,13
Cc1ccc2nc(NC(=O)CSCC(=O)OCC(=O)c3ccc(Br)cc3)sc2c1,2,36,40*,-1,44,26,67*,49*
